Screening results: PubChem, National Center for Advancing Translational Sciences (NCATS)
A selection: hits, their analogues and other compounds. The true share with any hit is near 7.3%.
uPA surface inh = qHTS for Inhibitors of Cell Surface uPA Generation; cell surface uPA generation assay, qHTS; Potency, µM (highest dose often 38.3 µM), inactives show at the top dose activity change, negative = inhibition, usual class: inhibitors; 330,000 compounds, 0.31% hits; AID 540303, 2011; active = well fitted inhibition curve with a large enough effect; inconclusive = small, poorly fitted or top-dose-only effect; inactive = no such curve, though single readings can be large or run the other way; tested in mouse RAW 264.7 cells; note: % is set by controls: 0 for no effect and ±100 for the full control effect; nearly all actives have a fitted effect of over 55% in size
FLuc modulator = qHTS profiling assay for firefly luciferase inhibitor/activator using purifed enzyme and Km concentrations of substrates (counterscreen for miR-21 project) | Luciferin 4-monooxygenase (Photinus pyralis), P08659 | purified FLuc, Km substrates, luminescence inhibition | Potency, µM (doses to about 57.5 µM), for inactives: at the top dose activity change, negative = inhibition, usual class: inhibitors | 360,000 compounds, 6.9% hits;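 note: plate controls were vehicle for no effect and reference inhibitor for full effect; nearly all actives have a fitted effect of over 55% in size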
Target sequence (P08659 whole entry, looked up): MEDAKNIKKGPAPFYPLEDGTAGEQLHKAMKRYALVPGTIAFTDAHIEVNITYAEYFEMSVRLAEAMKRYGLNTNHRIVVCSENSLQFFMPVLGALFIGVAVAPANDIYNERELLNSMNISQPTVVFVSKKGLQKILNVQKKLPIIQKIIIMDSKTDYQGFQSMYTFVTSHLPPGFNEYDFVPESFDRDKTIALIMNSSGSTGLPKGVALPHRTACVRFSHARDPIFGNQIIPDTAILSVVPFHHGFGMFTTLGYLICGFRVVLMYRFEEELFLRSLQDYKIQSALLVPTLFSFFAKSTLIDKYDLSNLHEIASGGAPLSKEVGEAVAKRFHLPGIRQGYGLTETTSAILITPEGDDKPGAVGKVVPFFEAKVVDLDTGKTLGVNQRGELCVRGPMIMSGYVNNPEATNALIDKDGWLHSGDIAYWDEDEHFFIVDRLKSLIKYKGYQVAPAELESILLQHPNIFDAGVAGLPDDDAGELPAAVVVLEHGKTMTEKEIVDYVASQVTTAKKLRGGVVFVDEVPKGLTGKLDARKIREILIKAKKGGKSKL
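Biochemical qHTS of compounds, final roughly 60 µM downward over six points, against 10 nM purified firefly luciferase using Km concentrations of substrates (10 uM D-luciferin, 10 uM ATP) in Tris acetate pH 7.5 buffer; luminescence output.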
ELG1 genotoxic = qHTS screen for small molecules that induce genotoxicity in human embryonic kidney (HEK293T) cells expressing luciferase-tagged ELG1. HEK293T ELG1-luciferase reporter, luminescence, 16 h. 330,000 compounds, 1.3% hits. AID 504466, 2011. Potency, µM (highest dose often 46 µM), without a hit: top-dose activity change, positive = activation, actives largely listed as activators; note: % of control where 0% means no effect; nearly all actives have a fitted effect of over 60% in size
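ELG1-luciferase HEK293T cells, 2,000/well; compound pinned in; 16 hr, 37 °C, 5% CO2; ONE-Glo, 30 min RT; luminescence on CCD imager.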
Rab9 prom act = qHTS Assay for Rab9 Promoter Activators. Huh7 Rab9 promoter-luciferase reporter, luminescence, 24 h. Potency, µM (highest dose often 9.22 µM), without a hit: top-dose activation, negative = inhibition, actives largely listed as activators. 320,000 compounds, 2.8% hits; note: % of control where 0% means no effect; nearly all actives have a fitted effect of over 60% in size
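Measured in stably transfected Huh7 cells bearing a Rab9 promoter–luciferase construct: 24 h compound treatment at 37 °C, followed by luminescence detection.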
SMN2 splice up = qHTS Assay for Enhancers of SMN2 Splice Variant Expression; HEK293 SMN2-luciferase splicing reporter, luminescence, 30-36 h; Potency, µM (highest dose often 46.1 µM), without a hit: top-dose activity change, positive = activation, hits mostly activators; 210,000 compounds, 2.8% hits; note: % of control where 0% means no effect; nearly all actives have a fitted effect of over 55% in size
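HEK293 cells carry an SMN2 minigene-luciferase reporter in which exon 7 inclusion puts luciferase in frame. Cells were seeded at 2000 cells/well, attached for 10-12 hours, then exposed to compounds for 30-36 hours at 37C before ONE-Glo luminescence.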
NPC1 promoter act = qHTS Assay for NPC1 Promoter Activators. Huh7 NPC1 promoter luciferase reporter, 24 h. Potency, µM (series often up to 9.22 µM), for the others: at the top dose activation, usual class: activators. 320,000 compounds, 2.4% hits; note: % of control where 0% means no effect; nearly all actives have a fitted effect of over 60% in size
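Quantitative HTS used a cell-based reporter: Huh7 cells stably bearing the NPC1 promoter upstream of luciferase were treated with compounds for 24 h, and promoter activation was read as luminescence.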
* = called active by the depositor; ? = inconclusive; · = no result shown; [ ] = dose if it differs, or a comment. Unless noted, calls come from the whole dose curve; as a rule, active = well fitted curve in the direction sought with a large enough effect; inconclusive = small, poorly fitted or top-dose-only effect, or another doubt; inactive = no such curve, though single readings can be large; an effect the other way counts as inactive or inconclusive. Potency is the fitted concentration of half-maximal effect.

SMILES | uPA surface inh | FLuc modulator | ELG1 genotoxic | Rab9 prom act | SMN2 splice up | NPC1 promoter act
Nc1nnc(/C=C/c2ccccc2Cl)s1 | -4% | 6.7µM* | ? | 3.5µM* | · | ?
COc1cccc([C@@H]2Oc3ccc(Br)cc3C[C@H]2O)c1 | · | · | · | · | 1% | ·
O=C(NCc1nnnn1-c1ccc(Cl)cc1)c1ccc(Br)o1 | -5% | -1% | 0% | 1% | · | -2%
CCOC(=O)c1nn(-c2cc(C(=O)OC)cc(C(=O)OC)c2)cc1O | 8% | 2% | 4% | -3% | 2% | -2%
O=C(N/N=C/c1cn(-c2ccccc2)nc1-c1cccs1)c1ccccc1F | -12% | 21µM* | -8% | 5% | 14% | 1%
COc1ccc(NC(=O)c2cc(-c3ccccc3O)no2)cc1 | · | -11% | · | · | · | ·
COc1cccc2cc(C(=O)Nc3ccccc3Cl)/c(=N/NS(=O)(=O)c3ccccc3)oc12 | -4% | -2% | -1%[9.26 µM] | -3% | · | -3%
Cc1ccc(C(=O)N/N=C/c2c[nH]c3ccccc23)o1 | -6% | 24µM* | ? | 26% | · | 18%
COc1cccc2[nH]c3c(N4CC(C)CC(C)C4)ncnc3c12 (configuration not stated) | · | -12% | -6% | -1% | -18% | -1%
COc1cccc(/C=N/N2C(=O)CSC2=S)c1O | 0% | 27µM* | 2% | -1% | 11% | 8%
COc1ccc(NC(=O)c2oc3ccc(S(=O)(=O)N4CCC5(CC4)OCCO5)cc3c2C)cc1Cl | · | -9% | · | · | · | ·
O=C(O)c1cccc(NC(=O)c2ccc3c(c2)C(=O)N(c2cccc([N+](=O)[O-])c2)C3=O)c1 | 4% | 3.8µM* | 0% | -1% | · | 2%
Cc1cc(=O)oc2cc(O)c(O)cc12 | · | · | · | · | 7% | ·
Cc1oc(C(=O)O)cc1COc1ccc2c3c(c(=O)oc2c1C)CCC3 | -3% | 27µM* | ? | ? | ? | 19%
CCOC(=O)c1[nH]c(C)c(CCC(=O)Nc2ccc(C)cc2Cl)c1C | · | -3% | · | · | · | ·
Fc1cccc(F)c1CSc1nc2ccccc2[nH]1 | -6% | ? | ? | 1µM* | 10µM* | 1.4µM*
CCCS(=O)(=O)N1CC(=O)N(c2ccc(C)cc2C)C(C)(C(=O)NC2CCCCCC2)C1 (configuration not stated) | · | -3% | · | · | · | ·
CC(C)(C)c1ccc(C(=O)NCC(=O)NNC(=O)c2ccccc2O)cc1 | -18% | ? | -1% | -1% | · | -3%
COc1ccc(/C=C/C(=O)Nc2cccc(F)c2)cc1 | · | 0.85µM* | · | · | 4µM* | ·
Cc1cccc(N=C2NN=C(c3ccccc3F)CS2)c1C | -4% | 19µM* | 18% | ? | 26% | ?
COc1cc(OC)cc(-c2nnc(SCc3c(F)cccc3Cl)o2)c1 | -22% | ? | ? | 3.5µM* | 21% | 3.2µM*
O=C(Nc1ccccc1C(=O)NCc1ccco1)c1ccccc1 | -1% | 0% | -1% | -4% | -6% | 1%
O=C(C[n+]1cn(C(F)F)c2ccccc21)c1ccc(OC(F)F)cc1 | 3% | ? | 16µM* | ? | ? | ?
O=C(Nc1ccc(SC(F)F)cc1)c1ccc(F)cc1 | ? | 8.5µM* | ? | 1.3µM* | 11µM* | 2.2µM*
Cc1c(CN2CCCC(C(=O)Nc3cccc(-n4cccn4)c3)C2)cnn1C (configuration not stated) | 7.9µM* | 0% | 0% | 0% | · | -18%
SMILES | uPA surface inh | FLuc modulator | ELG1 genotoxic | Rab9 prom act | SMN2 splice up | NPC1 promoter act
Cc1cc(C(=O)Nc2ccccc2C(=O)O)ccc1NC(=O)COc1cccc(C)c1C | 3% | 6µM* | 29% | 14% | · | 16%
CCc1ccccc1NC(=O)CN(c1ccccc1)S(=O)(=O)c1ccsc1C(=O)OC | · | -5% | · | · | · | ·
CC(C)c1nnc(NC(=O)c2cc3ccccc3o2)s1 | 2% | 6.7µM* | ? | 2µM* | · | ?
COc1ccc(NC(=O)Nc2ccccc2C(N)=O)cc1 | -6% | 5.4µM* | 7% | 1% | 10% | -6%
CCOC(=O)N1CCN(C(=O)CN(c2cc(C)ccc2OC)S(=O)(=O)c2ccc(C)cc2)CC1 | · | -2% | · | · | 7% | ·
Cc1nc2cnc(N3CCOCC3)nc2n(CCC#N)c1=O | · | · | · | · | -2% | ·
O=C(CSC1=NCCS1)Nc1ccc2ccccc2c1 | 4% | 17µM* | 3% | 18% | · | 18%
CCOC(=O)c1c(NC(=O)c2cc(-c3ccccc3OC)on2)sc(C)c1C | · | -17% | · | · | -7% | ·
CCOC(=O)Cn1cnc2c(cnn2-c2ccc(C)c(C)c2)c1=O | · | 21µM* | · | · | 25% | ·
Cn1cc(Br)c(C(=O)Nc2ncc(Br)s2)n1 | 1% | -16% | ? | 2.5µM* | 4.5µM* | 3.5µM*
CCC(=O)N1CCc2cc(CNS(=O)(=O)c3ccc(NC(=O)CC(C)C)cc3)ccc21 | · | -2% | · | · | · | ·
COc1ccc2c(c1)O[C@@H](c1cccc(C(F)(F)F)c1)[C@H](OC(=O)N[C@H](C)C1CCCCC1)C2=O | · | · | · | · | 8% | ·
Nc1ccccc1C#Cc1ccc2[nH]ccc2c1 | -11% | · | · | · | · | ·
CCOc1ccccc1C(=O)Nc1cc2c(cc1N1CCCCC1)n(C)c(=O)n2C | · | -14% | · | · | -16% | ·
COc1ccc(-c2nnc(-c3ccc(F)cc3)o2)cc1 | -5% | 2.1µM* | 3.7µM* | 1µM* | · | 1.3µM*
O=C(COc1ccc2ccccc2c1)NC1=NCCS1 | 4% | 4.8µM* | 8% | ? | 9% | 4.5µM*
Cc1ccc2nc(C3CCN(C(=O)NCc4ccccc4)CC3)[nH]c2c1 | -7% | 17µM* | 6% | -7% | 2% | 11%
CCc1c(C(=O)NCCc2ccc(OC)c(OC)c2)[nH]c(C)c1C(C)=O | · | -1% | 2% | -2% | 10% | -2%
C[n+]1cccc(/C=C\c2ccc3cccc(O)c3n2)c1 | · | · | · | · | -9%[9.22 µM] | ·
Cc1ccccc1NC(=O)c1c(NC(=O)c2ccco2)sc2c1CCC(C(C)(C)C)C2 (configuration not stated) | · | 4% | · | · | 1% | ·
Cc1cccc(NC(=O)c2ccc3c(c2)OCCO3)c1 | -16% | 0.76µM* | ? | 0.63µM* | · | 0.89µM*
Cc1ccc(C)c(-c2nc(Cn3c(=O)cc(-c4ccccc4)c4c(C)nn(C)c43)c(C)o2)c1 | · | 3% | · | · | · | ·
